Assay outcomes from PubChem.
Most compounds without a hit are left out; they make up all but 4.8% or so of the library.
tim10-1 inh = tim10-1 yeast growth inhibition; S. cerevisiae tim10-1 ts strain growth, BacTiter-Glo, 24 h; inhibition, % at 20 µM; actives 2.2% (n = 330,000); AID 463190;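 active means inhibition of at least 40%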;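 further: mutant grown at 25 °C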
PfHsp90 yeast 2 = reduces growth (ATP signal) of yeast expressing P. falciparum Hsp90; S. cerevisiae expressing PfHsp90, BacTiter-Glo ATP, 48 h; yeast lacking PDR1 and PDR3 efflux regulators; inhibition, % at 9.4 µM; actives 0.32% (n = 310,000);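 active means every replicate shows inhibition above about 80%, whatever the replicate mean, limit read from the data; inconclusive means mean inhibition reaches the set limit but some replicate falls short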
NALP1 inh = NALP1 inhibition; actives 0.61% (n = 280,000); S. cerevisiae NALP1/ASC/caspase-1 growth, X-gal OD620, 72 h; inhibition, % at 10 µM; in the data active means inhibition mostly above about 24%, no sharp cut-off; inactive means mostly below about 32%
TIM10 inh = TIM10 yeast growth inhibition; S. cerevisiae TIM10 strain growth, BacTiter-Glo luminescence, 24 h; inhibition, % at 10 µM; actives 1.4% (n = 330,000);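 active means inhibition of 40% or more at the single tested concentration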;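 further: wild-type TIM10 isogenic control strain grown at permissive 25 °C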
tim23-1 inh = tim23-1 yeast growth inhibition | AID 463212 | S. cerevisiae tim23-1 growth, BacTiter-Glo luminescence, 24 h | actives 1.3% (n = 330,000) | inhibition, % at 20 µM;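 active means growth inhibition of the mutant yeast at or above 50%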;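 further: temperature-sensitive mutant grown at 25 °C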
SKKanGAS inh = blocks kanamycin growth of S. pyogenes SKKanGAS strain | inhibition, % at 7.5 µM | actives 1.3% (n = 300,000) | AID 1662 | BacTiter-Glo, 6 h;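 active means mean replicate score, as percent of positive control median, at least 50; inconclusive means mean below 50 but one replicate at or above 50; inactive means mean and every replicate below 50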;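 further: strain carries kanamycin resistance gene driven by streptokinase promoter and grows in 40 µg/ml kanamycin; loss of luminescence reflects streptokinase promoter inhibition or plain growth inhibition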
Large screens that a line does not name were inactive; ! = repeats disagree.

C/C(CCC(C)C)=N\NC(=O)COc1ccccc1-c1ccccc1	none (no result: tim10-1 inh, PfHsp90 yeast 2, TIM10 inh, tim23-1 inh, SKKanGAS inh)
c1ccc(-c2nc3ccccn3c2NCc2ccc3c(c2)OCO3)cc1	none
C=CCOc1cccc(/C=C\c2nc(O)c([N+](=O)[O-])c(=O)[nH]2)c1	none
COc1ccccc1OCC(=O)NCCSCc1cccc(Cl)c1	NALP1 inh 48
CCOc1ccc(C(=O)Oc2cc(C)[nH]c(=O)c2[N+](=O)[O-])cc1OCC	none
N[C@@H](C(=O)N[C@@H]1C(=O)N2C(C(=O)O)=C(Cl)CS[C@H]12)c1ccccc1	SKKanGAS inh 105
Cc1cc(C(=O)N/N=C/c2ccc([N+](=O)[O-])cc2)c2ccccc2n1	none
CCCN1C(=O)/C(=C/C=C2\N(CC)c3ccccc3C2(C)C)SC1=S	none
COC(=O)c1ccc(Cl)c(NC(=O)NC23CC4CC(CC(C4)C2)C3)c1	none
CC(=O)N1CCN(c2ccc(C(N)=O)cc2[N+](=O)[O-])CC1	NALP1 inh 31.8
Cc1ccc(NS(=O)(=O)c2ccc(CCC(=O)NCc3ccccn3)cc2)cc1	none
O=C(NC(C(=O)N/N=C/c1cc([N+](=O)[O-])ccc1O)c1n[nH]c(=O)c2ccccc12)c1ccccc1 (stereo not drawn)	SKKanGAS inh 87
O=C(NCC1CCCO1)c1cnn2c(C(F)F)cc(C3CC3)nc12 (stereo not drawn)	none
CSc1ccccc1C(=O)NC1CCCCC1	none
COC(=O)c1ccccc1NC(=O)CN1CCC(n2nnc3cc(C(F)(F)F)ccc32)CC1	none
COc1ccc(NC(=O)NC23CC4(C)CC(C)(CC(C)(C4)C2)C3)cc1OC	none
CCc1cccc(C)c1NC(=O)CN(C)S(=O)(=O)c1ccc(-c2ccc(=O)[nH]n2)s1	none
Cc1cc(/C=C2\SC(=S)N(C)C2=O)c(C)n1-c1ccccc1O	SKKanGAS inh 88 (no result: NALP1 inh)
CC1CCC2C(=O)N(c3ccc(C(=O)Oc4cccc5cccnc45)cc3)C(=O)C2C1 (stereo not drawn)	NALP1 inh 71
CSc1n[nH]c2nc3c(c(=O)n12)C1(CCCCC1)Cc1ccccc1-3	SKKanGAS inh 60
C=CCNC1=C(Cl)C(=O)N(Cc2ccccc2)C1=O	none
COc1ccc(CCNC(=O)c2ccc(OCC(=O)N3CCOCC3)c(OC)c2)cc1	none (no result: NALP1 inh)
CCCOc1ccc(C(=O)NC(=S)N2CCN(c3cc4c(cc3F)c(=O)c(C(=O)O)cn4CC)CC2)cc1	SKKanGAS inh 91
CC(C)CC(=O)/C(=C\c1ccc(Cl)cc1Cl)n1cncn1	PfHsp90 yeast 2 129, NALP1 inh 112 (no result: tim10-1 inh, TIM10 inh, tim23-1 inh)
CC(Sc1nc2ccccc2[nH]1)C(=O)Nc1ccccc1F (stereo not drawn)	none
O=C(NC1=NCCS1)c1cc(-c2ccccc2)nn1-c1ccccc1	SKKanGAS inh 51 (no result: PfHsp90 yeast 2)
O=C(O)c1ccc(Oc2nc3ccccc3s2)cc1	none (no result: tim10-1 inh, NALP1 inh, TIM10 inh, tim23-1 inh, SKKanGAS inh)
COc1ccc(C)cc1S(=O)(=O)N1CCN(C(=O)c2ncoc2-c2cccc(C)c2)CC1	none
COc1cc(Br)c(/C=C/c2ccc3cccc(O)c3n2)cc1OC	SKKanGAS inh 85
COc1cccc(C(=O)Nc2nnc(-c3ccc(F)cc3)o2)c1	SKKanGAS inh 91
COc1ccccc1NC1=C(N2CCCCC2)C(=O)c2ccccc2C1=O	NALP1 inh 80
O=[N+]([O-])c1cc(/C=N/O)ccc1Sc1ccccc1	none
CC(C)C(C(=O)Nc1nccs1)c1ccc(Cl)cc1 (stereo not drawn)	SKKanGAS inh 60
COc1cccc(-c2nc(N3CCCCC3C)c3ccccc3n2)c1O (stereo not drawn)	SKKanGAS inh 75.7
C/C(=N\N=c1/sc2ccccc2n1C)c1ccc(N2CCOCC2)cc1	none
CCN(CC)C(=O)c1[nH]cnc1C(=O)Nc1cccc(C)c1	none (no result: PfHsp90 yeast 2, NALP1 inh, SKKanGAS inh)
O=C1[C@@H]2C(c3cccnc3)=NO[C@@H]2C(=O)N1c1ccc(Br)cc1	PfHsp90 yeast 2 94
COCCCNCCOc1ccc(C(C)(C)c2ccccc2)cc1	NALP1 inh 46
O=C(/C=C/c1ccccc1)NCCc1ccccc1	SKKanGAS inh 100.0
COc1ccc(CCNC(=O)c2ccc(OCC(=O)N3CCOCC3)c(OC)c2)cc1OC	NALP1 inh 30
CC(C)Cc1nnc(NC(=O)CCC(=O)N2CCN(c3ccccc3)CC2)s1	SKKanGAS inh 102.9
CC(C)[C@@H](C(=O)NC1CCCC1)N1C(=O)N2CCc3c([nH]c4ccccc34)[C@@]2(C)C1=O	SKKanGAS inh 68
COc1ccc(C(=O)O/N=C2\C(=O)N(C)c3ccccc32)cc1	PfHsp90 yeast 2 105 (no result: NALP1 inh)
O=S(=O)(Nc1ccc(-c2csc(-c3ccccc3)n2)cc1)c1ccc(F)cc1	SKKanGAS inh 98 (no result: PfHsp90 yeast 2)
COCCOC(=O)c1c(C)nc(SCC(=O)Nc2ccc(C)cc2)c(C#N)c1-c1ccco1	SKKanGAS inh 67
O=C(c1ccc2nc[nH]c2c1)N1CCN(S(=O)(=O)c2cccc(F)c2)CC1	none (no result: NALP1 inh)
Cc1csc2ncnc(N3CCN(S(=O)(=O)c4cccc(C(F)(F)F)c4)CC3)c12	none
CSc1cccc(N/C(=N/S(=O)(=O)c2ccccc2)NN)c1	none (no result: tim10-1 inh, TIM10 inh, tim23-1 inh)
C[C@H]1[C@H](C)CC[C@]2(C(=O)O)CC[C@]3(C)C(=CC[C@@H]4[C@@]5(C)CC[C@H](O)C(C)(C)[C@@H]5CC[C@]43C)[C@H]12	SKKanGAS inh 107
O=C1N/C(=C\c2ccsc2)C(=O)N1Cc1ccc(F)cc1	none
O=C(Cn1nc(CNc2ccc(Cl)cc2)[n+]2c1CCCCC2)c1ccc(Br)cc1	SKKanGAS inh 84
CN(C[C@H](Cc1ccccc1)N(C[C@H](Cc1ccccc1)N(CCc1cc(C(F)(F)F)cc(C(F)(F)F)c1)N=O)N=O)N=O	none
Cc1cc(/C=C2/C(=N)N3C(=NC2=O)SN=C3S(C)(=O)=O)c(C)n1-c1ccc(F)cc1	SKKanGAS inh 64
CCCOC(=O)c1ccc(NC(=O)COC(=O)C2CCN(c3ccc(C(F)(F)F)cn3)CC2)cc1	none (no result: tim10-1 inh, NALP1 inh, TIM10 inh, tim23-1 inh, SKKanGAS inh)
O=C(c1cccs1)N(Cc1cccc(Cl)c1)C1CCS(=O)(=O)C1 (stereo not drawn)	none (no result: PfHsp90 yeast 2)
COc1ccc(-c2cc3nc(-c4ccccc4)cc(N4CCC5(CC4)OCCO5)n3n2)cc1	none
N#C/C(=N\Nc1ccc(Cl)cc1)C(N)=S	SKKanGAS inh 97 (no result: NALP1 inh)
CCc1ccc(NC(=O)C(C)OC(=O)CN2C(=O)NC3(CCCC3)C2=O)cc1 (stereo not drawn)	none (no result: NALP1 inh, SKKanGAS inh)
O=C(c1cc(-c2ccccc2)n[nH]1)N1CCc2c([nH]c3ccccc23)C1c1ccccn1 (stereo not drawn)	SKKanGAS inh 75
COc1ccc(C(=O)Nc2sc(C)c(-c3ccccc3)c2C#N)cc1OC	SKKanGAS inh 54
O=C(CCNS(=O)(=O)c1cccc2nsnc12)Nc1ccc2c(c1)OCCO2	none
CCOC(=O)c1ccc(NNC(=O)CC)c([N+](=O)[O-])c1	none
CN(C)CCCN(C(=O)CCS(=O)(=O)c1ccccc1)c1nc2cc3c(cc2s1)OCO3	NALP1 inh 50
CCN1CCN(c2cc3c(cc2F)c(=O)c(C(=O)O)cn3C2CC2)CC1	SKKanGAS inh 103
CCN1CCN(Cc2c(O)ccc3c2O/C(=C\C=C\c2ccccc2)C3=O)CC1	none
COc1ccc(S(=O)(=O)N(C)C)cc1NC(=O)COC(=O)Cn1cnc2ccccc2c1=O	none (no result: NALP1 inh, SKKanGAS inh)
O=C(O)CC12CC3CC(C1)CC(n1ncc(NCC4CCCO4)c(Cl)c1=O)(C3)C2 (stereo not drawn)	none
CCOc1ccc(N(C)c2ccc(/C=C3/SC(=S)NC3=O)cc2)cc1	SKKanGAS inh 64.8
Cc1onc(-c2ccccc2)c1C(=O)Nc1ccnn1C1CCCCC1	NALP1 inh 32
CC(C)=CCc1c(O)c(CC=C(C)C)c2c(c1O)C(=O)CC(c1ccc(O)cc1)O2 (stereo not drawn)	SKKanGAS inh 102 (no result: PfHsp90 yeast 2)
